# Read-outs that look alike come from different tables or passages of the source.
# Legend:
# Parameters in all cases: species or system human, MV4-11 + K-562 + COLO205 + SK-N-BE2 + OVCAR-8
# [1] = test system: ADK; details: read-out: apparent Kd, n = 1
# [2] = test system: COX5A; details: read-out: apparent Kd; compound concentrations: 100 nM and 1000 nM (sheet 'Samples'), CATDS: 3.6331945852285497E-2; n = 1
# [3] = test system: CSNK1A1; details: read-out: apparent Kd; compound concentrations: 100 nM and 1000 nM (sheet 'Samples'), CATDS: 6.6366617124681102E-2; n = 1
# [4] = test system: CSNK1D; details: read-out: apparent Kd; compound concentrations: 100 nM and 1000 nM (sheet 'Samples'), CATDS: 0.21669980545697101; n = 1
# [5] = test system: CSNK1E; details: read-out: apparent Kd; compound concentrations: 100 nM and 1000 nM (sheet 'Samples'), CATDS: 0.13524385654208201; n = 1
# [6] = test system: CSNK1G1; details: read-out: apparent Kd; compound concentrations: 100 nM and 1000 nM (sheet 'Samples'), CATDS: 3.36950722911461E-2; n = 1
# [7] = test system: CSNK1G3; details: read-out: apparent Kd; compound concentrations: 100 nM and 1000 nM (sheet 'Samples'), CATDS: 3.7890071369445298E-2; n = 1
# [8] = test system: T1, DJA1; details: read-out: apparent Kd; compound concentrations: 100 nM and 1000 nM (sheet 'Samples'), CATDS: 3.3060215115758199E-2; n = 1
# T1 construct: gene DNAJA1
# [9] = test system: MAP4K5; details: read-out: apparent Kd; compound concentrations: 100 nM and 1000 nM (sheet 'Samples'), CATDS: 3.4056635134305298E-2; n = 1
# [10] = test system: MAPK10; details: read-out: apparent Kd, n = 1
# [11] = test system: MAPK11; details: read-out: apparent Kd, n = 1
# [12] = test system: MAPK14; details: read-out: apparent Kd; compound concentrations: 100 nM and 1000 nM (sheet 'Samples'), CATDS: 0.505182268244599; n = 1
# [13] = test system: MAPK9; details: read-out: apparent Kd, n = 1
# [14] = test system: MAPKAPK2; details: read-out: apparent Kd, n = 1
# [15] = test system: NLK; details: read-out: apparent Kd; compound concentrations: 100 nM and 1000 nM (sheet 'Samples'), CATDS: 5.68204402660955E-2; n = 1
# [16] = test system: PKN3; details: read-out: apparent Kd; compound concentrations: 100 nM and 1000 nM (sheet 'Samples'), CATDS: 3.0507466694278802E-2; n = 1
# [17] = test system: PRKCA; details: read-out: apparent Kd; compound concentrations: 100 nM and 1000 nM (sheet 'Samples'), CATDS: 4.1145920495800903E-2; n = 1
# [18] = test system: PRKCB; details: read-out: apparent Kd; compound concentrations: 100 nM and 1000 nM (sheet 'Samples'), CATDS: 3.4087347473579097E-2; n = 1
# [19] = test system: PRKD2; details: read-out: apparent Kd; compound concentrations: 100 nM and 1000 nM (sheet 'Samples'), CATDS: 3.50594175571005E-2; n = 1
# [20] = test system: PRKD3; details: read-out: apparent Kd; compound concentrations: 100 nM and 1000 nM (sheet 'Samples'), CATDS: 3.1320583757310602E-2; n = 1
# [21] = test system: RIPK2; details: read-out: apparent Kd; compound concentrations: 100 nM and 1000 nM (sheet 'Samples'), CATDS: 4.9528140659543501E-2; n = 1
# [22] = test system: PIK3CB; details: read-out: apparent Kd; compound concentrations:100 nM and 1000 nM (sheet 'Samples'); n = 1
# [23] = test system: PIK3CD; details: read-out: apparent Kd; compound concentrations:100 nM and 1000 nM (sheet 'Samples'); n = 1
# [24] = test system: RIOK2; details: read-out: apparent Kd; compound concentrations:100 nM and 1000 nM (sheet 'Samples'); n = 1
# [25] = test system: ADCK5; details: read-out: apparent Kd; compound concentrations:100 nM and 1000 nM (sheet 'Samples'); n = 1
# [26] = test system: ADRBK1; details: read-out: apparent Kd; compound concentrations:100 nM and 1000 nM (sheet 'Samples'); n = 1
# [27] = test system: AKT2; details: read-out: apparent Kd; compound concentrations:100 nM and 1000 nM (sheet 'Samples'); n = 1
# [28] = test system: CDK4; details: read-out: apparent Kd; compound concentrations:100 nM and 1000 nM (sheet 'Samples'); n = 1
# [29] = test system: CDK6; details: read-out: apparent Kd; compound concentrations:100 nM and 1000 nM (sheet 'Samples'); n = 1
# [30] = test system: DDR1; details: read-out: apparent Kd; compound concentrations:100 nM and 1000 nM (sheet 'Samples'); n = 1
# [31] = test system: MAP2K2; details: read-out: apparent Kd; compound concentrations:100 nM and 1000 nM (sheet 'Samples'); n = 1
# [32] = test system: NNT; details: read-out: apparent Kd; compound concentrations:100 nM and 1000 nM (sheet 'Samples'); n = 1
# [33] = test system: NQO1; details: read-out: apparent Kd; compound concentrations:100 nM and 1000 nM (sheet 'Samples'); n = 1
# [34] = test system: STK26; details: read-out: apparent Kd; compound concentrations:100 nM and 1000 nM (sheet 'Samples'); n = 1
# [35] = test system: TP53RK; details: read-out: apparent Kd; compound concentrations:100 nM and 1000 nM (sheet 'Samples'); n = 1
# [36] = test system: AKT1; details: read-out: apparent Kd; compound concentrations:100 nM and 1000 nM (sheet 'Samples'); n = 1
# [37] = test system: MAP2K3; details: read-out: apparent Kd; compound concentrations:100 nM and 1000 nM (sheet 'Samples'); n = 1
# [38] = compound concentrations:100 nM and 1000 nM (sheet 'Samples')
smiles,measurement,setting,value
Cl.Cl.Cl.Fc1ccc(-c2ncn(C3CCNCC3)c2-c2ccnc(Nc3ccccc3)n2)cc1.Fc1ccc(-c2ncn(C3CCNCC3)c2-c2ccnc(Nc3ccccc3)n2)cc1 [SB-238039-R],potency estimated from few doses,"[1]; compound concentrations: 100 nM and 1000 nM (sheet 'Samples'), CATDS: 3.8521875066841203E-2",704 nM
same,potency estimated from few doses,[2],873 nM
same,potency estimated from few doses,[3],131 nM
same,potency estimated from few doses,[4],6.61 nM
same,potency estimated from few doses,[5],18.5 nM
same,potency estimated from few doses,[6],1180 nM
same,potency estimated from few doses,[7],747 nM
same,potency estimated from few doses,[8],1290 nM
same,potency estimated from few doses,[9],1130 nM
same,potency estimated from few doses,"[10]; compound concentrations: 100 nM and 1000 nM (sheet 'Samples'), CATDS: 4.2468368704664097E-2",504 nM
same,potency estimated from few doses,"[11]; compound concentrations: 100 nM and 1000 nM (sheet 'Samples'), CATDS: 0.108415283939704",32.7 nM
same,potency estimated from few doses,[12],1.59 nM
same,potency estimated from few doses,"[13]; compound concentrations: 100 nM and 1000 nM (sheet 'Samples'), CATDS: 5.19093996737921E-2",270 nM
same,potency estimated from few doses,"[14]; compound concentrations: 100 nM and 1000 nM (sheet 'Samples'), CATDS: 0.16433458855485",11.8 nM
same,potency estimated from few doses,[15],206 nM
same,potency estimated from few doses,[16],1900 nM
same,potency estimated from few doses,[17],560 nM
same,potency estimated from few doses,[18],1130 nM
same,potency estimated from few doses,[19],1000 nM
same,potency estimated from few doses,[20],1660 nM
same,potency estimated from few doses,[21],311 nM
O=c1cc(N2CCOCC2)nc2n(Cc3cccc4ccccc34)ccn12 [GSK2333389A],potency estimated from few doses,[1]; [38],889 nM
same,potency estimated from few doses,[22],16.1 nM
same,potency estimated from few doses,[23],214 nM
same,potency estimated from few doses,[24],1890 nM
COC(=O)Nc1nc2ccc(Oc3ccc(NC(=O)Nc4cc(C(F)(F)F)ccc4F)cc3)cc2n1C.Cl [GW692089A],potency estimated from few doses,[25],1770 nM
same,potency estimated from few doses,[26],1500 nM
same,potency estimated from few doses,[27],2410 nM
same,potency estimated from few doses,[28],2200 nM
same,potency estimated from few doses,[29],2300 nM
same,potency estimated from few doses,[30],1030 nM
same,potency estimated from few doses,[31],2020 nM
same,potency estimated from few doses,[32],1910 nM
same,potency estimated from few doses,[33],1810 nM
same,potency estimated from few doses,[24],2170 nM
same,potency estimated from few doses,[34],1760 nM
same,potency estimated from few doses,[35],1400 nM
C[C@@H](Cn1ncnn1)Nc1ncc2cc(Oc3ccc(F)cc3F)c(=O)n(C)c2n1 [RO5067310-000],potency estimated from few doses,[26],2270 nM
same,potency estimated from few doses,[36],1750 nM
same,potency estimated from few doses,[37],1770 nM
same,potency estimated from few doses,[10]; [38],424 nM
same,potency estimated from few doses,[11]; [38],30.9 nM
same,potency estimated from few doses,[13]; [38],265 nM
same,potency estimated from few doses,[14]; [38],3.25 nM

# Source: PMC11062922 (Nature Chemical Biology, 2023)
